An excerpt weighted towards active compounds, which were near 2.7% of everything screened.
IP6K1 inh – IP6K1 kinase inhibition; Q92551; IP6K1 kinase, ADP-Glo luminescence, 2 h; active compounds read low; activity change, % (series mostly up to about 58 µM); 140,000 compounds, 0.81% hits; in the data active = activity change below about -25%
Target sequence (Q92551 whole entry, looked up): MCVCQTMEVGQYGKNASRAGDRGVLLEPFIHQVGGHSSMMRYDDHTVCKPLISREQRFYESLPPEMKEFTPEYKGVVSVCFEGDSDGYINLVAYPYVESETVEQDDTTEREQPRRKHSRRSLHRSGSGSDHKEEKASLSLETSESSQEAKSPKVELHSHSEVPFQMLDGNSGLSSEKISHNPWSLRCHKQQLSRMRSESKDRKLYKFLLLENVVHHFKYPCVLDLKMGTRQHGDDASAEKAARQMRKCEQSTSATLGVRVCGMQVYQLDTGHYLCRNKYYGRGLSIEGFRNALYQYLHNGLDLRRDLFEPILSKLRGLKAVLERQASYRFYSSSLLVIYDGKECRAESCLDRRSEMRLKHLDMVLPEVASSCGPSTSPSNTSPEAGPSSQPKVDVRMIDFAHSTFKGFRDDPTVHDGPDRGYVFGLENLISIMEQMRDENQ
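ADP-Glo luminescence measures ADP made by human IP6K1 during a 2 h RT reaction with ATP/IP6 (mix at 1.3 mM/130 uM); top library doses 57.5 and 19.1 uM final.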
KDM5B inh – KDM5B demethylase inhibition | Q9UGL1 | KDM5B demethylase, FDH-coupled NADH fluorescence (FDH is formaldehyde dehydrogenase) | Potency, µM (top dose mostly 57.7 µM), actives largely listed as inhibitors | 220,000 compounds, 2.6% hits | AID 1347165; active = well fitted inhibition curve with a large enough effect; inconclusive = small, poorly fitted or top-dose-only effect; inactive = no such curve, though single readings can be large or run the other way; also: nearly all actives have a fitted effect of over 70% in size
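KDM5BΔAP (200 nM final) in 50 mM HEPES pH 7.5, 0.01% Tween-20 was preincubated 10 min at RT with compound over a concentration range. Substrate mix (H3K4me3 12.5 µM, α-KG 25 µM, Fe²⁺, ascorbate, NAD⁺, FDH) was added, and NADH fluorescence change over 30 min gave dose-response curves.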
Each line names hits and unclear results; the compound was inactive in the other large screens.

N#Cc1cnc(N2CC3CCC(C2)N3CC(F)(F)F)s1	none
C#CCNC(=O)c1cc(C(C)(C)C)c2cccn2n1	none
COc1cc(-c2nc(-c3c(C)noc3C)cc3[nH]c(C)cc23)ccn1	KDM5B inh 32µM
CNC(=O)c1ccc(-c2nc(CN3CCN(C(=O)Nc4ccccc4C(=O)OC)CC3)c(C)o2)cc1	none (no result: IP6K1 inh)
O=C(c1cc(C2CC2)[nH]n1)N1CC(F)(F)C[C@H]1c1nc(C2CC2)no1	none
CCCOc1ccc(C(=O)N2C[C@H](c3cccc(OC)c3)[C@@H](N)C2)cc1Cl	none
CC(C)c1ccc2[nH]c(C(C)(C)C)c(C=O)c2c1	none (no result: IP6K1 inh)
CC(=O)N1CCCN(c2nc3ncccc3o2)CC1	KDM5B inh inconclusive
O=c1cc(N2CCOCC2)oc2c(N3CCN(c4ccccn4)CC3)nccc12	none
COc1cccc(CN2CCNc3cnc(-c4ccccc4)cc3C2)c1	KDM5B inh 35µM
CC(C)NC(=O)c1nc(C(C)(C)C)c2cnccn12	KDM5B inh 126µM
Cc1ccccc1-c1ncc2c(n1)OCCN(c1ccccc1)C2=O	none
O=C(C1CCCN(Cc2cccc(-c3cccs3)c2)C1)N1CCCC1 (stereo unspecified)	none (no result: KDM5B inh)
O=C(Cc1csc(-c2ccc(F)cc2)n1)Nc1ccnn1Cc1ccccc1Cl	none (no result: IP6K1 inh)
CN(c1ccccc1)c1ccc2nnc(-c3cc(C(=O)Nc4ccccn4)ccn3)n2n1	KDM5B inh 11µM
O=C(c1cc(Br)cn2ccnc12)N1CCC(N2CCCNC2=O)CC1	KDM5B inh inconclusive
Cc1ccc(C2=NC3(CCN(C(=O)c4cccc5[nH]ccc45)CC3)ON2)cc1	KDM5B inh 32µM
O=C(Nc1cccc(Cl)c1)c1cc2n(n1)CC(c1ccc3c(c1)OCO3)OC2 (stereo unspecified)	KDM5B inh 25.1µM
COc1cccc(CNC(=O)CNC(=O)c2cccc(-c3ccc(C(F)(F)F)cc3)c2)c1	none (no result: KDM5B inh)
Cc1cccc(C(=O)NC2CCCCC2C)c1 (stereo unspecified)	none (no result: IP6K1 inh)
Cn1ccnc1-c1ccc(N2CCC(C(O)Cc3ccccc3)CC2)nn1 (stereo unspecified)	KDM5B inh 28.2µM
c1ccc(CCCc2noc(-c3ccc(NCc4ccccn4)nc3)n2)cc1	KDM5B inh inconclusive
CC(=O)Nc1cccc(NC(=O)CSc2cn(CC(=O)N3CCOCC3)c3ccccc23)c1	none (no result: IP6K1 inh)
O=C(NCc1cc(F)ccc1F)c1cccnc1N1CC2CC(C1)[C@H]1CCCC(=O)N1C2 (stereo partly specified)	KDM5B inh 32µM
CCc1noc(-c2ccn3c(CNC(=O)CCCc4ccccc4)nnc3c2)n1	KDM5B inh 7.08µM
O=C1NC[C@@H](CCC(=O)N2CCN(c3ccccn3)CC2)N2C[C@@H](NCc3ccc(CO)o3)C[C@@H]12	KDM5B inh inconclusive
COCCNC(=O)c1cc(-c2ccc(Cl)nc2)nc2c1cnn2C	none (no result: KDM5B inh)
O=C(CSc1nncs1)N(Cc1ccc(F)cc1)C12CC3CC(CC(C3)C1)C2	none (no result: IP6K1 inh)
O=C(c1cccs1)N1CC[C@@H]2COCCN(Cc3cccnc3)[C@@H]2C1	none
COc1ccccc1CC(=O)NCc1nnc2cc(-c3nc(C4CC4)no3)ccn12	KDM5B inh inconclusive
Cc1cc(CNc2ccc(-c3nc(CCCc4ccccc4)no3)cn2)no1	KDM5B inh 28µM
c1cncc(-c2nc3ccncc3[nH]2)c1	KDM5B inh inconclusive
COC(=O)CNC(=O)C1CCCN(c2nc3ncccc3o2)C1 (stereo unspecified)	KDM5B inh 28µM
NC(=O)CCN(C(=O)c1cccc(C(F)(F)F)c1)c1ccccc1	none (no result: IP6K1 inh)
CC(=O)N1CCN(C(=O)c2cc3ccccc3[nH]c2=O)CC(O)C1 (stereo unspecified)	KDM5B inh 28µM
Nc1cc(N2CC[C@@H](N3CCN(CCc4ccccc4)CC3)[C@H](O)C2)nc(N)n1	KDM5B inh 4.47µM
COc1ccc(/C=C/c2ccc3c(c2)C(=O)N2CC[C@H](NC(=O)CCC(=O)O)[C@H]2C(=O)N3)cc1	KDM5B inh 28.2µM
COCCNC(=O)C1CCN(c2nc3ncccc3o2)CC1	none (no result: KDM5B inh)
CC(C)(C)C(=O)N1CCCN(c2nc3ncccc3o2)CC1	KDM5B inh 35µM
Cc1cn2nc(C(=O)NCCCc3ccccc3)cc2c(N2CCCC2)n1	KDM5B inh 25µM
O=C(c1ccc(F)cc1)N1Cc2[nH]cnc2C[C@H]1c1nc(-c2ccc3c(c2)OCO3)no1	KDM5B inh 39.8µM
Cc1cnc(C(=O)N[C@@H]2CCC[C@@H]2C(=O)N2CCN(CC(C)C)CC2)cn1	none
Cc1cccc(CS(=O)(=O)c2ncc(Cl)c(C(=O)Nc3nc4ccc(F)cc4s3)n2)c1	KDM5B inh inconclusive
O=C(Cc1ccc2c(c1)OCO2)N1CCNc2cnc(Nc3cccc(F)c3)nc2C1	KDM5B inh 32µM
Cc1cc(C)c(C(=O)COC(=O)c2ccc(-c3ccccc3)cc2)c(C)c1	none (no result: IP6K1 inh)
Cc1ccccc1-c1nc(N2CCOCC2)cc2c1CN(Cc1ccccc1)C2=O	KDM5B inh 31.6µM
Cc1cccc(N(C)C(=O)COC(=O)c2ccc(F)cc2)c1	none (no result: IP6K1 inh)
COc1ccc(-c2ccnc(N[C@H]3CO[C@H]4[C@@H]3OC[C@H]4OC(=O)Nc3ccc(C(C)(C)C)cc3)n2)cc1	KDM5B inh 25.1µM
O=C(O)c1ccnc(-c2ccnc(NCCCN3CCCC3=O)n2)c1	KDM5B inh inconclusive
CN(c1ccccc1)c1ccc2nnc(-c3cc(C(=O)NC4CCC(O)CC4)ccn3)n2n1 (stereo unspecified)	none
O=C(NCCc1ccc(Cl)cc1)c1nc(-c2cccc(C(F)(F)F)c2)c2ccccn12	KDM5B inh 25.1µM
CC(C)N(C(=O)c1ccc(I)cc1)C(C)C	none (no result: IP6K1 inh)
CC(C)(CC(=O)O)CC(=O)Nc1cccc2ccccc12	none (no result: IP6K1 inh)
O=C(O)c1ccnc(-c2ccnc(NCc3noc(C4CCCC4)n3)n2)c1	KDM5B inh inconclusive
CN1CCOc2c(C(=O)NCc3cccnc3)cc(-c3ccccc3O)cc21	KDM5B inh 32µM
CCc1nc(C)c(C(=O)Nc2nn(C)c3cccc(N4CCOC4=O)c23)o1	none
COc1ccc(F)cc1-c1ccc(CN2CCC(NC(=O)C3CCCCC3)C2)cc1 (stereo unspecified)	none (no result: KDM5B inh)
O=C(COc1ccccc1F)Nc1nn2cc(-c3ccccc3)nc2s1	none (no result: IP6K1 inh)
O=C(Nc1ccc(Cl)cc1)N1CCCN(c2nc3ncccc3o2)CC1	none
O=C(Cc1ccc(Cl)cc1)NCc1nnc2cc(-c3nc(C4CC4)no3)ccn12	none
NC(=O)CN1C(=O)C2(CC(=O)Nc3c2cnn3Cc2ccccc2Cl)c2ccccc21 (stereo unspecified)	none (no result: IP6K1 inh)
COCC(=O)N1CCN(c2nc3ncccc3o2)CC1	KDM5B inh 32µM
COc1ccc(C(C)=O)cc1CN(C)CC(=O)Nc1cccc(F)c1	none (no result: IP6K1 inh)
COc1ccc(-c2ccnc3nc(Cc4cc(F)cc(F)c4)nn23)c(F)c1	none
NC1CCN(Cc2ccc(C(=O)NCc3ccc(S(N)(=O)=O)cc3)c(=O)[nH]2)C1 (stereo unspecified)	KDM5B inh 22µM
CCCCCC(C=O)CCC(=O)c1ccc(Br)cc1 (stereo unspecified)	none (no result: IP6K1 inh)
Cc1cc2oc(C(=O)NCC(c3cccs3)N3CCOCC3)cc(=O)c2cc1C (stereo unspecified)	none (no result: IP6K1 inh)
CCOCC(=O)Nc1nn(-c2ccc(F)cc2)c2cccc(N3CCOC3=O)c12	KDM5B inh 25.1µM
COc1ccc(OC(=O)c2ccc(Br)cc2)c(C(C)=O)c1	none (no result: IP6K1 inh)
N#Cc1cccc(-c2n[nH]c3c2CC(=O)N(Cc2ccccc2)C3)c1	none
Cc1noc([C@@H]2CN(Cc3ccncc3)C[C@H]2CO)n1	KDM5B inh 28.2µM
c1coc(-c2ccnc3ncnn23)c1	KDM5B inh 28µM
CCOC(=O)[C@@H]1CN(C(=O)c2cc3ccccc3s2)[C@H]2c3ccc(OC)cc3O[C@@H]12	none (no result: KDM5B inh)
O=C(COc1ccccc1)Nc1c(C(=O)c2ccc3c(c2)OCCO3)oc2ccccc12	none (no result: IP6K1 inh)
Cc1noc(C)c1-c1cc2cc(C(C)C)oc2c(NCCN(C)C)n1	none
N#Cc1cccc(-c2ccnc(N[C@H]3CO[C@H]4[C@@H]3OC[C@H]4OC(=O)Nc3cccc4ccccc34)n2)c1	KDM5B inh inconclusive

Assay outcomes deposited in PubChem BioAssay by National Center for Advancing Translational Sciences (NCATS).
